# Laboratory results reported in the supplement of paper PMC9694430.
# Counter-ions that a name gives are not always drawn.
# Key:
# Test in all cases: thermal shift delta Tm vs DMSO control; higher = stronger stabilization (binding)
# Settings in all cases: 12.5 µM; protein concentration 2 µM
# [1] = system: LOC_OS01G01410-cb001
# Method in brief: (§1)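 Thermal shift values come from differential scanning fluorimetry on purified rice kinase domains made in E. coli, with melting temperatures obtained from Boltzmann fits. Samples of 19.5 μl held 2 μM kinase, 100 mM potassium phosphate pH 7.5, 150 mM NaCl, 10% glycerol, 5 × SYPRO Orange and compound in DMSO, and were heated from 25°C to 95°C at 0.05°C/s. Each shift is a triplicate mean relative to the DMSO-only protein sample.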
# [2] = system: LOC_OS01G02750-cb003
# Method in brief: as §1
# [3] = system: LOC_OS01G10900-cb004
# Method in brief: as §1
# [4] = system: LOC_OS01G13800-cb001
# Method in brief: as §1
# [5] = system: LOC_OS01G14860-cb001
# Method in brief: as §1
# [6] = system: LOC_OS01G21960-cb002
# Method in brief: as §1
# [7] = system: LOC_OS01G39600-cb002
# Method in brief: as §1
# [8] = system: LOC_OS01G48390-cb002
# Method in brief: as §1
# [9] = system: LOC_OS01G51400-cb002
# Method in brief: as §1
# [10] = system: T1, LOC_OS01G52050-cb004
# T1 sequence (whole entry): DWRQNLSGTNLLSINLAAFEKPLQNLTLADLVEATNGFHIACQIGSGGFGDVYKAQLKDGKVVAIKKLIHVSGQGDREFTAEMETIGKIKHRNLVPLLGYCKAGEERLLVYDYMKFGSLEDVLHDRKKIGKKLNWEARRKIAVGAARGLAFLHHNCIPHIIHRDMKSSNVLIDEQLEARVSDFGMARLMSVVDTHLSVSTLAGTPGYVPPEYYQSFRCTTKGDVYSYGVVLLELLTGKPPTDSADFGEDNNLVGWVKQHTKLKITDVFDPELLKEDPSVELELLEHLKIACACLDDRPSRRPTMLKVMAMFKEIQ
# Method in brief: as §1
# [11] = system: LOC_OS01G57100-cb003
# Method in brief: as §1
# [12] = system: LOC_OS01G60330-cb001
# Method in brief: as §1
# [13] = system: LOC_OS01G60700-cb002
# Method in brief: as §1
# [14] = system: LOC_OS01G63280-cb003
# Method in brief: as §1
# [15] = system: LOC_OS01G67340-cb003
# Method in brief: as §1
# [16] = system: LOC_OS01G70970-cb002
# Method in brief: as §1
# [17] = system: LOC_OS02G07810-cb001
# Method in brief: as §1
# [18] = system: LOC_OS02G08530-cb003
# Method in brief: as §1
# [19] = system: LOC_OS02G14120-cb001
# Method in brief: as §1
# [20] = system: LOC_OS02G17970-cb001
# Method in brief: as §1
# 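Also: purified Escherichia coli-expressed rice kinase domain construct.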
SMILES,thermal shift delta Tm [1] [°C],thermal shift delta Tm [2] [°C],thermal shift delta Tm [3] [°C],thermal shift delta Tm [4] [°C],thermal shift delta Tm [5] [°C],thermal shift delta Tm [6] [°C],thermal shift delta Tm [7] [°C],thermal shift delta Tm [8] [°C],thermal shift delta Tm [9] [°C],thermal shift delta Tm [10] [°C],thermal shift delta Tm [11] [°C],thermal shift delta Tm [12] [°C],thermal shift delta Tm [13] [°C],thermal shift delta Tm [14] [°C],thermal shift delta Tm [15] [°C],thermal shift delta Tm [16] [°C],thermal shift delta Tm [17] [°C],thermal shift delta Tm [18] [°C],thermal shift delta Tm [19] [°C],thermal shift delta Tm [20] [°C]
N=C(N)NC(=N)NCCc1ccccc1 [Phenformin HCl],0.54,0.14,0.3,-0.2,0.25,0.77,-0.37,0.38,0.25,0.48,2.51,0.5,0.54,0.18,-0.23,0.29,0.75,-0.63,1.22,0.39
C#Cc1cccc(Nc2ncnc3cc(OCCOC)c(OCCOC)cc23)c1 [Erlotinib],0.56,0.35,0.59,0.04,0.32,0.72,2.19,0.85,-0.14,0.19,-0.31,-0.11,0.43,-0.09,0.02,0.34,-0.06,0.9,1.45,0.75
Cc1cc([C@@H](C)Nc2ccccc2C(=O)O)c2nc(N3CCOCC3)cc(=O)n2c1,0.29,1.55,0.27,0.31,0.56,1.03,0.03,0.29,0.07,0.43,1.15,0.75,0.5,0.68,-0.15,0,1.33,0.42,-0.15,0.98
O=c1ncn2nc(Sc3ccc(F)cc3F)ccc2c1-c1c(Cl)cccc1Cl,0.07,0.77,0.61,0.23,0.42,0.49,-0.38,0.32,0.15,0.02,1.7,0.91,0.86,0.47,-0.29,0.12,0.79,0.67,0.31,0.56
COc1cc(N2CCN(C)CC2)ccc1Nc1nccc(-c2cn(C)c3cnccc23)n1,1.86,0.45,1.77,0.56,0.92,1.48,-0.38,1.57,0.19,1.15,1.48,2,1.01,0.34,0.37,0.31,0.46,3.48,5.04,0.61
"COc1cc(F)c(F)c(Nc2ccc(I)cc2F)c1NS(=O)(=O)C1(C[C@H](O)CO)CC1 [Refametinib (RDEA119, Bay 86-9766)]",1.35,-1.27,0.47,0.32,0.61,0.52,-0.03,0.23,0.02,1.46,0.45,1.69,0.96,0.75,-0.44,0.49,0.84,0.79,1.54,1.26
